Data taken from the supplement of paper PMC10338343.
± gives the standard deviation. The full ranking holds about 6,200 sequences; the median of “pre-steady-state target cleavage rate” is about 0.29, and the highest 2% start at about 2. Only a selection was taken, and the highest values are over-represented in it overall.

The sequences below were run on MIWI (PIWIL1) piRISC loaded with piRNA #1 (30 nt) (assay: pre-steady-state target cleavage rate (min^-1); MIWI and MILI are mouse PIWI proteins and EfPiwi is from a freshwater sponge; tags in brackets are library labels; higher = faster piRNA-guided slicing of the target). Settings: guide: piRNA #1 5'p-UGAGGUAGUAGGUUGUAUAGUAUCCAGAGG; auxiliary factor: 500 nM mouse GTSF1.
Experimental: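 Cleave-'n-Seq: a library of target RNAs (target site embedded in constant flanks, ACAGCATTCCGCGTTAGTGATATCCG... 5' flank; DNA-blocked outside the site) at 0.1 nM was incubated with 1 nM active mouse MILI or MIWI piRISC (synthetic 5'-monophosphorylated piRNA guide) with or without 500 nM mouse GTSF1 at 33 °C for 1 min to 16 h. Uncleaved targets were sequenced and normalised to non-target controls, and the pooled three trials were fitted to a burst-and-steady-state model to give the pre-steady-state cleavage rate (min^-1; k3 is constrained to at most 1e-4). Sequence is the target site only; target names encode pairing extent (gX:gY) and contiguous / 1-mismatch / 2-mismatch / bulge geometry. Fits with R² ≤ 0 are excluded.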

Sequence	pre-steady-state target cleavage rate
GGUCCGGAUACUAUACAACCUACUACCUCA	1.76 ± 0.11
GGAGACCUAUGUAUACAACCUACUACUCA	0.00349 ± 0.0019
CCUCAGGAUACUAUACAACCUACUACCUCA	1.98 ± 0.12
GGAGACCAUACUAAACAACCUACUUCCUCA	0.195 ± 0.024
GGACUAGAUACUAUACAACCUACUACCUCA	1.77 ± 0.1
GCUCUGCAUACAAUACAACCUACUACCUCA	1.82 ± 0.13
GCUCUGAUACUAUACAACCUACUACCUCA	1.9 ± 0.12
GGAGAGGAAACUAUACAUCCUACUACCUCA	1.19 ± 0.074
GCUCUGGAUACUAUAUAACCUACUACCUCA	1.79 ± 0.1
GGUCUUGGAUACUAUACAACCUACUACCUCA	1.87 ± 0.11
GGAGACCAUACUAUACAACCUACUACCUUCA	1.59 ± 0.1
CCUCUGGAUACUUUACAACCUACUACCUGA	0.715 ± 0.1
GCUCUGGAUACUACACAACCUACUACCUCA	1.89 ± 0.095
CCUCGGGAUACUAUACAACCUACUACCUCA	2.3 ± 0.16
CCUCUGCAUACUAUACAACCUACUACCUCA	2.01 ± 0.12
GGACUGGAUACUAUACAACCUACCUACCUCA	1.06 ± 0.094
GGGCUGGAUACUAUACAACCUACUACCUCA	1.9 ± 0.12
CCUGCUGGAUACUAUACAACCUACUACCUCA	2.06 ± 0.12
GGAGUGUGAUACUAUACAACCUACUACCUCA	1.81 ± 0.1
GCUCUGGAUACGAUACAACCUACUACCUCA	1.7 ± 0.086
GCUCUGGAUACCAUACAACCUACUACCUCA	0.756 ± 0.059
GGAGACCUAUCUUUACAACCUACUACCACA	0.129 ± 0.03
GGAGUGGAUACUAAACAACCUACUUCCUCA	0.0286 ± 0.0079

Sequence	pre-steady-state target cleavage rate
GCUCUGGAUACUAUACAACCUACUACCUCCA	2.15 ± 0.14
GCUCUGGAUACUAUACAACCUACAUGCUCA	0.589 ± 0.072
GCUCUCGAUACUAUUCAACCUACUACCUCA	1.86 ± 0.11
CCUCUGGUUACUAUACAACCUACAACCUCA	1.28 ± 0.089
CCUCUGGAUACUAUACAACCACUACCUCA	0.033 ± 0.0096
GCUCUGCUUACUAUACAACCUACUACCUCA	1.96 ± 0.12
CCUCUGGAUACUAAACAACCUACUACGUCA	1.49 ± 0.087
GGUGUGCAUACUAUACAACCUACUACCUCA	1.73 ± 0.1
CCUCUGGUUUCUAUACAACCUACUACCUCA	2.25 ± 0.15
GGAGACCUUACUAUACAACCUACUACCCCA	0.956 ± 0.086
GGUCAGGAAACUAUACAACCUACUACCUCA	1.77 ± 0.12
GCCCUGGAUACUAUACAACCUACUACCUCA	2.17 ± 0.12
CCUCUCGAUACAAUACAACCUACUACCUCA	2.17 ± 0.14
GCUCUGGAUAUUAUACAACCUACUACCUCA	2.06 ± 0.11
GGACUGGAAACUUUACAACCUACUACCUCA	0.689 ± 0.076
CCUCUGGAUACUAUACAACCUACUACCUUCA	1.88 ± 0.12
CCUCUGAGAUACUAUACAACCUACUACCUCA	0.572 ± 0.056
GGUCUGGAUAGUAUACAUCCUACUACCUCA	0.741 ± 0.083
GGAGUGGAUACUAUACAACCUACUCACCUCA	0.793 ± 0.088
CCUCUGGUUACAAUACAACCUACUACCUCA	2.15 ± 0.13
GCUUGGAUACUAUACAACCUACUACCUCA	1.87 ± 0.12
GCUCUGCAUACUAUACAACCUACAACCUCA	1.37 ± 0.12
CCUCUAGAUACUAUACAACCUACUACCUCA	2.2 ± 0.13

Sequence	pre-steady-state target cleavage rate
GCUCUCCUUACUAUACAACCUACUACCUCA	1.85 ± 0.12
CCUCUGGAUACUAUAGAACCUACAACCUCA	0.0249 ± 0.007
GGAGACCAUACUAUUCAACCUACUACCACA	1.05 ± 0.078
GGAGACCAUACUAUUCUACCUACUACCUCA	0.224 ± 0.035
CCUCUGGAUAAUAUACAACCUACUACCUCA	2.06 ± 0.12
CCACAGGAUACUAUACAACCUACUACCUCA	1.87 ± 0.13
GCUCUGGAAACUAUACAACCUACUACCACA	1.42 ± 0.15
CCUGUGGAUACUAUACAACCUACAACCUCA	0.383 ± 0.043
GCUCAGGAUUCUAUACAACCUACUACCUCA	1.87 ± 0.092
CCUCUGGAUACUAUACAUGGUACUACCUCA	0.0547 ± 0.0094
CCUCUGGAUACUAUACAACCUACUAACCUCA	2.09 ± 0.13
GGAGAGGAUACUUUAGAACCUACUACCUCA	0.919 ± 0.051
GGAGACCUUAGUAUACAACCUACAACCUCA	0.0975 ± 0.018
GGUCGUGGAUACUAUACAACCUACUACCUCA	1.72 ± 0.093
GCUCUGGGAUACUAUACAACCUACUACCUCA	1.89 ± 0.096
GGUCAGGAUACUAUACAACCUACUAGCUCA	0.255 ± 0.033
GGACUGGAUACAUAACAACCUACUACCUCA	0.634 ± 0.11
CCUAUGGAUACUAUACAACCUACUACCUCA	2.15 ± 0.12
GGACUGGAUACUAUACAACGUUCUACCUCA	0.107 ± 0.014
GGUCAGGAUACUUUACAACCUACUACCUCA	1.54 ± 0.085
GGAGUGGAUAGUAUUCAACCUACUACCUCA	0.584 ± 0.064
GGAGACCAUACAAUACAACCUACUAGCUCA	0.486 ± 0.067
CCUCUGGUUACUUUACAACCUACUACCUCA	2.24 ± 0.16

Sequence	pre-steady-state target cleavage rate
GGUCUCGAUACUAAACAACCUACUACCUCA	1.68 ± 0.12
GGUCUGGAUACGAUACAACCUACUACCUCA	1.79 ± 0.11
GGAGUGGAUACUAUACUACCUACAACCUCA	0.428 ± 0.052
GCUCAGGAUACUAUACAACCUACAACCUCA	0.866 ± 0.076
GGUCACCAUACUAUACAACCUACUACCUCA	1.77 ± 0.11
GGUCAGGAUACUAUACAUCCUACUACCUCA	1.54 ± 0.079
GGAGACCAUACUAUACAACCUACUACCAUCA	1.35 ± 0.087
GGAGACCUUACUAUACAACCUACCACCUCA	0.847 ± 0.06
GGAGUGGAUAGUAUACAACCUACUAGCUCA	0.0218 ± 0.0063
GGACUGGAUUCUAUACAACCUACUAGCUCA	0.118 ± 0.022
GGUCUGGAUACUAUACAACCUACUACUCUCA	1.2 ± 0.1
GCUCUGGAUACUAUACAACCUCUACCUCA	0.00616 ± 0.003
GGAGAAGAUACUAUACAACCUACUACCUCA	2.04 ± 0.11
CCUCUGGAUACAAUACAACCUACUACCUGA	0.657 ± 0.085
GCUCUGGAUACUAUACAACCUACUACUCUCA	2.07 ± 0.12
GCUCUGGAUACUAUACAACCUACAACCUGA	0.744 ± 0.14
GGAGUGGAUACUAUACAACGUACUAGCUCA	0.0857 ± 0.017
GGAGAGGAUUCUAUACAACCUACUACCACA	0.665 ± 0.047
GGUUUGGAUACUAUACAACCUACUACCUCA	1.81 ± 0.084
CCUGUGCAUACUAUACAACCUACUACCUCA	2.3 ± 0.15
CACUCUGGAUACUAUACAACCUACUACCUCA	2.09 ± 0.12
GGAGACCAUACUAUACAACCUACUACUUCA	2.14 ± 0.14
GCUCUGGAUACUAAACAACCUACAACCUCA	1.23 ± 0.089
